Assay results taken from PubChem BioAssay (Tox21).
Results filed as inconclusive are left out. Active and inactive are the calls of the source. The call rests on the fitted dose curve; in most records, active means well fitted cell-killing curve with a large enough effect in the repeat runs; inconclusive means weak or mixed curves, or effect the other way; inactive means no such curve, though single readings can be large or run the other way.

experiment: qHTS assay for small molecule activators of the heat shock response signaling pathway - cell viability counter screen (AID 743209); conditions: HSE-bla HeLa viability, CellTiter-Glo luminescence, 5 h; series mostly up to 62.6 µM; further: nearly all actives have a fitted effect of over 50% in size
Description: U.S. Tox21 Program National Center for Advancing Translational Sciences [NCATS] NIH Chemical Genomics Center [NCGC] U.S. Environmental Protection Agency [EPA] National Institutes of Environmental Health Sciences [NIEHS] National Toxicology Program [NTP] U.S. Food and Drug Administration [FDA] Tox21 Assay Overview: Various chemicals, environmental and physiological stress conditions may lead to the activation of heat shock response/ unfolded protein response (HSR/UPR). There are three heat shock transcription factors (HSFs) (HSF-1, -2, and -4) mediating transcriptional regulation of the human HSR. To identify the compounds that activate HSR signaling, HSE-bla HeLa cell line (Invitrogen, Carlsbad, CA, USA) containing a beta-lactamase reporter gene under the control of the heat shock response elements was used to screen Tox21 10K compound library. The cytotoxicity of the Tox21 compound library against the HSE-bla HeLa cell line was tested in parallel by measuring the cell viability using CellTiter-Glo assay (Promega, Madison, WI) in the same wells.
Tox21 Assay Protocol Summary: The CellSensor HSE-bla HeLa cells (Invitrogen, Carlsbad, CA, USA) were dispensed at 1500 cells/6uL/well into 1536-well black wall/clear bottom plates using a Multidrop combi (Thermo Fisher Scientific, Waltham, MA) dispenser. After the assay plates were incubated at 37 C and 5% CO2 overnight, 23 nL of compounds dissolved in DMSO, positive controls or DMSO only was transferred to the assay plate by a Pintool station (Kalypsys, San Diego, CA). The plates were incubated at 37 C for 5 h. After 1 uL of LiveBLAzerTM B/G FRET substrate was added using a Flying Reagent Dispenser (FRD, Beckman Coulter, Indianapolis, IN, USA), the plates were incubated at room temperature for 2.5 h, and fluorescence intensity was measured by an Envision plate reader (PerkinElmer, Shelton, CT). For cell viability readout that measures cytotoxicity, 3 ul/well of CellTiter-Glo reagent was added into the assay plates using a FRD. After 30 min incubation at room temperature, the luminescence intensity in the plates was measured using a ViewLux (PerkinElmer) plate reader.

SMILES	outcome
O=C(O)c1ccc(C(=O)O)cc1	inactive
CCCCCCCCCCCCCCCO	inactive
C[C@H]1C[C@H]2[C@@H]3CCC4=CC(=O)C=C[C@]4(C)[C@@]3(F)[C@@H](O)C[C@]2(C)[C@@]1(O)C(=O)CO	inactive
Cc1ccc(N(C)C)cc1	inactive
CC(c1cc2ccccc2s1)N(O)C(N)=O (stereo not given)	inactive
CCCCCOC(C)=O	inactive
CC(C)(C)[C@@H](O)[C@@H](Cc1ccc(Cl)cc1)n1cncn1	inactive
C#C[C@]1(O)CC[C@H]2[C@@H]3CCC4=CC(=O)CC[C@@H]4[C@H]3CC[C@@]21C	inactive
CN(C)CCC(c1ccc(Cl)cc1)c1ccccn1 (stereo not given)	inactive
CC1=CCC2CC1C2(C)C (stereo not given)	inactive
CCCCCCOCCO	inactive
c1ccc2c(c1)ccc1ccccc12	inactive
Cc1ccc(S(N)(=O)=O)cc1	inactive
COc1ccc(NC(C)=O)cc1N	inactive
CCCCCCCCC/C=C/CC1CC(=O)OC1=O (stereo not given)	inactive
COCCCOc1ccnc(CS(=O)c2nc3ccccc3[nH]2)c1C (stereo not given)	inactive
O=C(O)c1cc(O)c(O)c(O)c1	inactive
O=C(O)c1cc(=O)c2c(OCC(O)COc3cccc4oc(C(=O)O)cc(=O)c34)cccc2o1	inactive
CC1=C(C)S(=O)(=O)CCS1(=O)=O	inactive
CSCCC=O	inactive

SMILES	outcome
CC1=CC(=O)NS(=O)(=O)O1	inactive
CC(C)(N)CO	inactive
O=C(O)CCCCCCCCCCC(=O)O	inactive
Cc1cccnc1	inactive
CCCSc1ccc2nc(NC(=O)OC)[nH]c2c1	inactive
O=P(OC(CCl)CCl)(OC(CCl)CCl)OC(CCl)CCl	inactive
CCCCCC(N)=O	inactive
COc1ccc(Nc2ccccc2)c(C)c1	inactive
O=C(O)[C@H](O)[C@@H](O)[C@H](O)[C@H](O)CO	inactive
CCCC(C)=O	inactive
Nc1cc([N+](=O)[O-])ccc1O	inactive
O=C(CC(C(=O)OC1CCCCC1)S(=O)(=O)O)OC1CCCCC1 (stereo not given)	inactive
Oc1cccc2ccccc12	inactive
CCC(O)OC(O)CC (stereo not given)	inactive
O=C1CCC(N2C(=O)c3ccccc3C2=O)C(=O)N1 (stereo not given)	inactive
C[C@H]1C[C@@H]2[C@H]([C@@H](O)C[C@@]3(C)[C@H]2CC[C@]3(O)C(=O)CO)[C@@]2(C)C=CC(=O)C=C12	inactive
CCCCC(CC)COC(=O)C(C#N)=C(c1ccccc1)c1ccccc1 (stereo not given)	inactive
CC(C)CC(=O)CC(C)C	inactive
N[C@@H](Cc1cc(I)c(Oc2cc(I)c(O)c(I)c2)c(I)c1)C(=O)O	inactive
CCCCCCCCCCCCOCCO	inactive
